Experiment [1] in a line: rapamycin-like changes in RPL19A-GFP expression – cell-based, S. cerevisiae, multiplex flow cytometry, primary screen (AID 1862).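 Note: lower values mimic rapamycin by blocking the RPL19A rise seen in DMSO cells.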 Particulars: S. cerevisiae RPL19A-GFP strain, flow cytometry fluorescence, 3 h; at 10 µM; stronger effect = lower value.
Experiment [2] in a line: TOR pathway GLN3 branch reporter MEP2-GFP changes – S. cerevisiae, multiplex flow cytometry, primary screen (AID 1867;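 active = GFP response, as percent of the DMSO control, above the screen-wide mean plus 3 SD, about 139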;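 note: median GFP channel fluorescence of barcode-gated MEP2-GFP cells measured by flow cytometry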). The note with it: S. cerevisiae MEP2-GFP strain, 3 h, at 10 µM, stronger effect = higher value, 100% means same as DMSO wells.
Experiment [3] is described as follows: TOR pathway RTG branch CIT2 reporter changes – S. cerevisiae, GFP fusion, multiplex flow cytometry, primary screen (AID 1870;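 active = percent response above a set limit, the screen-wide mean plus 3 SD, cut at about 130% in these data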;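 note: barcoded CIT2-GFP strain pooled with four other GFP strains with rapamycin as positive control; median GFP fluorescence per well over plate mean of DMSO wells so 100% = DMSO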). The note with it: S. cerevisiae CIT2-GFP expression, 3 h, at 10 µM, stronger effect = higher value.
Experiment [4] in a line: TOR pathway LAP4-GFP level changes – S. cerevisiae, multiplex flow cytometry, primary screen (AID 1873;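 active = GFP signal, as percent of the solvent control, above the screen mean plus 3 SD, about 149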). The note with it: S. cerevisiae LAP4-GFP expression, 3 h, at 10 µM, stronger effect = higher value.
Experiment [5] is described as follows: yeast AGP1-GFP level changes, GLN3 branch – cell-based, multiplex flow cytometry, S. cerevisiae, primary screen (AID 1887;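 active = GFP signal above the screen-wide mean plus 3 SD, that is over about 124.5% of the solvent control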;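 note: AGP1-GFP fusion strain of S. cerevisiae within a five-strain barcoded multiplex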). Particulars: 3 h, at 10 µM, stronger effect = higher value.
A short description of experiment [6]: reduced mouse 2C T cell binding to pMHC/ICAM-1 vesicles – MLPCN validation set, flow cytometry, LFA-1/ICAM-1 modulator project, pilot screen (AID 2523;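 active = response below a set limit, under 55% cells CD8-positive and vesicle-bound, and CD8 cells' 90th-percentile brightness under 279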;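 for vesicle binding response: mean PE anti-B7-1 fluorescence of CD8+ cells relative to row control; 100% = QL9-loaded vesicles with DMSO vehicle in the same plate row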). The note with it: 2C mouse CD8+ T cells, at 7 µM, stronger effect = lower value; double positive events: measured here: CD8+/vesicle+ event percentage.
In experiment [7] the target is Integrin beta-1 (Homo sapiens) + Integrin alpha-4 (Homo sapiens) (UniProt P13612+P05556). Nature of the experiment: alpha4beta1 integrin LIBS antibody binding reduction – U937 cells, HUTS-21 mAb, flow cytometry, validation set, VLA-4 allosteric modulator project, pilot screen (AID 2674;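 active = inhibition above 50%, about 3 SD of the validation set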;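 note: antibody binding induced by the VLA-4 ligand LDV present at three times its Kd; 0% = LDV ligand with antibody and no compound and 100% = antibody without LDV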). Particulars: HUTS-21 LIBS mAb binding, at 6.7 µM, stronger effect = higher value, binding induced by LDV ligand.
Integrin beta-1 (Homo sapiens) + Integrin alpha-4 (Homo sapiens), sequence (P05556 whole entry, looked up): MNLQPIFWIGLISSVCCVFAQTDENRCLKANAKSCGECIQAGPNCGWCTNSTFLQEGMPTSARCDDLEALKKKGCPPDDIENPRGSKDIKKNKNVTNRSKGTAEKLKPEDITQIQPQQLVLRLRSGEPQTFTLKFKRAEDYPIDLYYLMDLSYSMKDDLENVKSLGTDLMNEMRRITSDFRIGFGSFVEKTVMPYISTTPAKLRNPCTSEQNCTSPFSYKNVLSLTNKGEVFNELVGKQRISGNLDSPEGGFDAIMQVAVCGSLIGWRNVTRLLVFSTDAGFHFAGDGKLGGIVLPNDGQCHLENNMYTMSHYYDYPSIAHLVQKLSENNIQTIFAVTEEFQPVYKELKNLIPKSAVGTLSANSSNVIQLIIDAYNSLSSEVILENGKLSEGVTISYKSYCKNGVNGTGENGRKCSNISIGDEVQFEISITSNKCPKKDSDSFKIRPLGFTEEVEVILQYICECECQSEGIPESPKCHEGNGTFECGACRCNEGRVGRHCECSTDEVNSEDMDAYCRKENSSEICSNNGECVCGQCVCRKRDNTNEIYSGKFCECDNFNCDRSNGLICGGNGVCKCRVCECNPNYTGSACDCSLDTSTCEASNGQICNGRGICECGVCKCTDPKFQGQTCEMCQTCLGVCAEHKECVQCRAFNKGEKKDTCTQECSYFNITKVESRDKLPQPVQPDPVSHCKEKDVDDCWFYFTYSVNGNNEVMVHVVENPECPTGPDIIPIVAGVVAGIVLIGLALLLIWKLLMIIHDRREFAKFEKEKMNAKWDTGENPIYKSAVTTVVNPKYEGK
Integrin beta-1 (Homo sapiens) + Integrin alpha-4 (Homo sapiens), sequence (P13612 whole entry, looked up): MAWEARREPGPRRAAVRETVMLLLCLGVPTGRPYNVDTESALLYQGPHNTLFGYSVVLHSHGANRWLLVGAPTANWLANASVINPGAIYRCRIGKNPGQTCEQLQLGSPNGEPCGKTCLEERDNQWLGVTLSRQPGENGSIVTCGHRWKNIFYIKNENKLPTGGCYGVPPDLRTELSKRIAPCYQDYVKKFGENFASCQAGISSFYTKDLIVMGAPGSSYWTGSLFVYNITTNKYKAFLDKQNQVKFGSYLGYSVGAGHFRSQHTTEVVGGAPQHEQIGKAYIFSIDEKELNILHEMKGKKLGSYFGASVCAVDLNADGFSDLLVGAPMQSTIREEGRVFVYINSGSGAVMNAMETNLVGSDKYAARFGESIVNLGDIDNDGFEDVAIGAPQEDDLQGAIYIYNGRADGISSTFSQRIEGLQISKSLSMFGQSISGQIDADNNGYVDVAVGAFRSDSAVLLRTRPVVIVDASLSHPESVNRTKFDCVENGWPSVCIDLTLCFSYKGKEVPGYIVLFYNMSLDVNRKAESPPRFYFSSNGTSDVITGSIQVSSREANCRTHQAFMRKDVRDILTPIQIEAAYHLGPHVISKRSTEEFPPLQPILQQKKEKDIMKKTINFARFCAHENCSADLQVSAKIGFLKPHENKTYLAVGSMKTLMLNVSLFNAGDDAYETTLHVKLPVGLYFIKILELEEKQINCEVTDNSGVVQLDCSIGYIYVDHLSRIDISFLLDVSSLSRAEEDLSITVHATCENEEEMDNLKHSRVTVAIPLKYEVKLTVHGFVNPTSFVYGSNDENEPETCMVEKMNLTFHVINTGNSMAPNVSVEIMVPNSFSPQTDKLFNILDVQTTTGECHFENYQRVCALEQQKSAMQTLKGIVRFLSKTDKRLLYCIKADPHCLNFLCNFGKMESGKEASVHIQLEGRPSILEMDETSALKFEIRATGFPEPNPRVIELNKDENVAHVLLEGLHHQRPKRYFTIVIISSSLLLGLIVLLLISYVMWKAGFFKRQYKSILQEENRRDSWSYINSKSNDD

Experiment [8] is described as follows: calorie-restriction mimetic ROS inhibitors, yeast – validation compound set, pilot screen (AID 2706;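 active = superoxide response below 65% of plate, a cut near 3 SD across the whole screen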;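 note: yeast exposed to compound for one week at 30 degrees C before staining; 100% = mean of all compound wells on the same plate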). The note with it: S. cerevisiae aging, superoxide DHE fluorescence; at 10 µM; stronger effect = lower value.
The target of experiment [9] is Beta-adrenergic receptor kinase 1 (Homo sapiens) (UniProt P25098). Kind of experiment: GRK2 binders displacing RNA aptamer, biochemical, validation, human GRK2, bead flow cytometry (AID 488806;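 active = aptamer binding inhibition above 30%, about 3 SD of noise from non-fluorescent compounds; inactive = inhibition at or below 30%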). Particulars: bead-bound GRK2, FAM-aptamer displacement, at 10 µM, stronger effect = higher value.
Beta-adrenergic receptor kinase 1 (Homo sapiens), sequence (P25098 whole entry, looked up): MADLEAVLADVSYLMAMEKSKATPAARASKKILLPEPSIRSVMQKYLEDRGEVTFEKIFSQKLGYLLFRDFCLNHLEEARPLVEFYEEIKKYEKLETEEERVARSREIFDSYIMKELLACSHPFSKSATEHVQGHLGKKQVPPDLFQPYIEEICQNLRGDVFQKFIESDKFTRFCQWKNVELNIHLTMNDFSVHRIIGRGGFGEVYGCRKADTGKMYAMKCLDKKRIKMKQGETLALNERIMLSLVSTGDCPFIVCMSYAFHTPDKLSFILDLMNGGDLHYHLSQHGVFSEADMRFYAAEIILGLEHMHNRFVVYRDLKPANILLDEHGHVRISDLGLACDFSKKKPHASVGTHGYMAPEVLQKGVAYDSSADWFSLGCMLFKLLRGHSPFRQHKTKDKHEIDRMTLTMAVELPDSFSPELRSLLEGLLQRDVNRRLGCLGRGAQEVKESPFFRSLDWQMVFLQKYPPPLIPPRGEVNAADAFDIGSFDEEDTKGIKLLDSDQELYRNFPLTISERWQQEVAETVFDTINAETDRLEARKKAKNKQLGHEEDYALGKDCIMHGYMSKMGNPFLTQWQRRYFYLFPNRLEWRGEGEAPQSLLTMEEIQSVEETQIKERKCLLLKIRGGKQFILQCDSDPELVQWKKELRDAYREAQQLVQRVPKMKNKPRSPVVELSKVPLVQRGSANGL
Experiment [10] concerns the target Beta-2 adrenergic receptor (Homo sapiens) (UniProt P07550). Kind of experiment: agonist-induced loss of surface beta2AR – cell-based, FAP fluorogen, flow cytometry, validation set, pilot screen (AID 504459;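 active = percent response above 42, roughly 3 SD of non-fluorescent test compounds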;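 note: agonist-driven loss of surface beta2AR via internalization measured by FAP dye flow cytometry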). Particulars: Am2.2-beta2AR cells, at 10 µM, stronger effect = higher value.
Experiment [11] addresses AP-2 complex subunit beta (Homo sapiens) (UniProt P63010). Kind of experiment: beta-arrestin/AP2 interaction blockers – biochemical, validation set, GST-AP2 beads, flow cytometry, pilot screen (AID 504541;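 active = inhibition above 54%, about 3 SD of non-fluorescent compounds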;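 note: AP2 carries R879A mutation and is captured from E. coli lysate; bead-bound FITC arrestin peptide fluorescence measuring arrestin peptide binding to AP2; 0% = DMSO wells and 100% = excess unlabeled arrestin peptide control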). The note with it: FITC arrestin peptide, at 10 µM, stronger effect = higher value, AP2 beta2 appendage fragment, R879A mutant.
The nature of experiment [12]: cytosolic pH regulators acting via V-ATPase – S. cerevisiae, pHLuorin, HTS validation (AID 504600; in the data active = response above about 15%;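 note: plate controls were DMSO for no effect and reference compound for full effect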). The note with it: V-ATPase proton transport, at 10 µM, stronger effect = higher value.
Experiment [13] concerns anti-desmoglein-3 scFv antibody binding to human DSG3. Nature of the experiment: blockers of pathogenic pemphigus antibody–desmoglein-3 binding – biochemical, validation compound set, bead-based, flow cytometry, pilot screen (AID 588368;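 active = binding below the plate cutoff, the plate median minus 3 SD, with a reading above zero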;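 note: signal is the median channel fluorescence of bead-bound GFP antibody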). Particulars: Protein G beads, DSG3-Fc, scFv-GFP binding, at 10 µM, stronger effect = lower value.
The nature of experiment [14]: Nile Red efflux blockade in pump-expressing yeast – validation compound set, multiplex, phenotypic, pilot screen (AID 588506;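 active = efflux inhibition above 0.42, the validation set average plus 4 SD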;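 note: Nile Red retained in cells so higher fluorescence means more efflux inhibition; 0 = negative control wells and 1 = enniatin B 25 µM full block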). The note with it: S. cerevisiae pump-expressing triplex, Nile Red efflux flow cytometry; at 10 µM; stronger effect = higher value; the pumps come from Candida albicans.
For experiment [15], the target named is ATP-binding cassette sub-family B member 6 (Homo sapiens) (UniProt Q9NP58). Nature of the experiment: blockers of ABCB6-driven porphyrin uptake – K562-ABCB6 cells, flow cytometry, validation set, pilot screen (AID 588550;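 active = inhibition above the screen-wide mean plus 3 SD, about 51%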;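 note: 0% = DMSO wells and 100% = benzethonium chloride 70 µM positive control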). The note with it: K562-ABCB6 porphyrin accumulation, 1 h, at 10 µM, stronger effect = higher value.
ATP-binding cassette sub-family B member 6 (Homo sapiens), sequence (Q9NP58 whole entry, looked up): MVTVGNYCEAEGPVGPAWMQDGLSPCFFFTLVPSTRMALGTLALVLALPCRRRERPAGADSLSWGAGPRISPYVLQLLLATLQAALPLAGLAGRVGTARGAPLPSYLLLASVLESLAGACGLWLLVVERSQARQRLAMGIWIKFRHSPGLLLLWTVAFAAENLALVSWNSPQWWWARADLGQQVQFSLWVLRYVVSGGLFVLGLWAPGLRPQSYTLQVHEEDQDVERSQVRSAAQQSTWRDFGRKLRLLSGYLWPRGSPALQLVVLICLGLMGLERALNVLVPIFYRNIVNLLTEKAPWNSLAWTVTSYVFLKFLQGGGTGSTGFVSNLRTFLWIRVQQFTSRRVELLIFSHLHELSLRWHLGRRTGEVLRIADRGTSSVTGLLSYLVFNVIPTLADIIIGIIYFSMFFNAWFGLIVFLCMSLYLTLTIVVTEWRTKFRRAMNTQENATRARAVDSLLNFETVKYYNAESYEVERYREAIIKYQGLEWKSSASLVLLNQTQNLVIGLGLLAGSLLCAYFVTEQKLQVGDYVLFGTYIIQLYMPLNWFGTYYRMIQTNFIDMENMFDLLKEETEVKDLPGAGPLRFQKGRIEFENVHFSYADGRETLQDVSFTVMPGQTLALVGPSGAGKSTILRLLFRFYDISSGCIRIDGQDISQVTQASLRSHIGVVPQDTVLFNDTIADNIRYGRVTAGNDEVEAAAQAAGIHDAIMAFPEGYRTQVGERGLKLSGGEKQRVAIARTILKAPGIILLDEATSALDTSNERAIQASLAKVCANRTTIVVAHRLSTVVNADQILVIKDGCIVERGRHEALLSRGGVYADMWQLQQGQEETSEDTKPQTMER
Experiment [16] is described as follows: AML differentiation inducers, ER-HoxA9 marrow cells – cell-based, GFP/MAC1 double positive, flow cytometry, validation set, primary screen (AID 588685;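 active = differentiation response of at least 50%, scaled between solvent and reference control, from cells with both markers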;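 note: compound exposure lasts four days before antibody staining and flow analysis; 0% = DMSO wells and 100% = 5 µM fulvestrant positive control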). Particulars: stronger effect = higher value, normalized: vehicle 0, fulvestrant 100.

The structures appear in SMILES notation. Results filed as inconclusive are left out. Active and inactive are the calls of the source. Cut-off read from the data, not from the text of the source, unless noted: active = percent of DMSO control GFP below about 86%; inactive = the rest, inconclusive results apart.

AP-2 complex subunit beta (Homo sapiens), sequence (P63010 whole entry, looked up, the tested form may be a part, one chain of several): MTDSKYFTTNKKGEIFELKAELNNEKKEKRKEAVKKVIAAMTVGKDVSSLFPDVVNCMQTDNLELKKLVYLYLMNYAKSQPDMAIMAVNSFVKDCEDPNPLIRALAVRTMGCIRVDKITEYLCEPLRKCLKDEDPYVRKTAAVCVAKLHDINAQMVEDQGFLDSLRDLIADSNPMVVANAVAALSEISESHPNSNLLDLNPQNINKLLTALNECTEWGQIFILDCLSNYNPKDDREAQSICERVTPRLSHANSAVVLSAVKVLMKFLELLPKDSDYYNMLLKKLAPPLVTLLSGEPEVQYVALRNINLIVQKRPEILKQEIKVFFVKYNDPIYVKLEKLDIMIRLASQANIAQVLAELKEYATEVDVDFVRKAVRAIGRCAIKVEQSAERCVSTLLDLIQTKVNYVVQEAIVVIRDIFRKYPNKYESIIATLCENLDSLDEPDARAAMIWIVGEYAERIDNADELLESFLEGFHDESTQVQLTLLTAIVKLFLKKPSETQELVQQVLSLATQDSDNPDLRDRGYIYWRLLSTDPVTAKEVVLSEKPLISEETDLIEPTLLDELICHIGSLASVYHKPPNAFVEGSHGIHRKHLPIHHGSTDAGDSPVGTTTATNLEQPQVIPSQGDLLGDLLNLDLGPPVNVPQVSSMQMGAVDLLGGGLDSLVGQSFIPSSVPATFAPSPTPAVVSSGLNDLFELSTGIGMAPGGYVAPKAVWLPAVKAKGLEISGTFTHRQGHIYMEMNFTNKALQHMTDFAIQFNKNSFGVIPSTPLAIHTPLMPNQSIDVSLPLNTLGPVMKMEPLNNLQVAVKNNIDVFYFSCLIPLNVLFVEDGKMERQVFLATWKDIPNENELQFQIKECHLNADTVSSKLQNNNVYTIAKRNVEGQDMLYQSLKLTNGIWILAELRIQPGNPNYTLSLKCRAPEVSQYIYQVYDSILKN
Beta-2 adrenergic receptor (Homo sapiens), sequence (P07550 whole entry, looked up): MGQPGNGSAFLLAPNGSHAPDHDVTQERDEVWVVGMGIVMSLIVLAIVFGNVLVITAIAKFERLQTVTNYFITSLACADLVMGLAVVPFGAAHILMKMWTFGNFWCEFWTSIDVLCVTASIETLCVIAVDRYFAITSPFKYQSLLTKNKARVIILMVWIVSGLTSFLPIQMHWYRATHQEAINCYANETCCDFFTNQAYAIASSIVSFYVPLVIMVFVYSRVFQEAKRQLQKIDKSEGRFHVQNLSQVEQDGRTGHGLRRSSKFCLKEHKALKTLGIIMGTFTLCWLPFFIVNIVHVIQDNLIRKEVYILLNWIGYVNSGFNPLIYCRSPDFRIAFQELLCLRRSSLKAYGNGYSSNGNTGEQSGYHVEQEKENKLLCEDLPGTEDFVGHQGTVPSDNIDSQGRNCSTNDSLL

For the compound `COc1ccc(C(=O)NCc2cccnc2)cc1`, the percent of DMSO control GFP in experiment [1] was 103% (inactive). Also, the results for the GFP response vs DMSO in experiment [2] and in experiment [4] were 101% (inactive) and 85.4% (inactive), respectively. In addition, in experiment [3], the percent response of DMSO control is 98.6% (inactive). Further, the GFP response, % of DMSO in experiment [5] was 94.6% (inactive). The double positive events in experiment [6] worked out at 58.3%. Also, in experiment [6], the vesicle binding response is 247% (inactive). Further, the inhibition in [7] is 11.9% (inactive); in [11], -8.5% (inactive); in [15], 6% (inactive). Further, the superoxide response (% of plate) in experiment [8] was 105% (inactive). The aptamer binding inhibition in [9] was 7% (inactive). Also, the response is 3.58% (inactive) in experiment [10] and 1.75% (inactive) in experiment [12]. For the same compound, the binding (% of control) in [13] is 101% (inactive). Also, the efflux inhibition (fraction of control) in experiment [14] was -0.13 (inactive). Further, in experiment [16], the differentiation response was -24.8% (inactive).
Turning to `O=C(Nc1ccccc1C(=O)N1CCCCCC1)c1ccccc1Cl`, the percent of DMSO control GFP in experiment [1] is 103% (inactive). Also, the results for the GFP response vs DMSO in [2] and in experiment [4] were 103% (inactive) and 96.5% (inactive), respectively. Moreover, the percent response of DMSO control in experiment [3] was 94.9% (inactive). Moreover, the GFP response, % of DMSO in experiment [5] is 102% (inactive). The compound also yielded a double positive events in experiment [6] of 60.2%. The vesicle binding response in [6] is 146% (inactive). For the same compound, the inhibition was -10.3% (inactive) in [7], 26.6% (inactive) in [11] and 7% (inactive) in experiment [15]. Also, in experiment [8], the superoxide response (% of plate) is 115% (inactive). Further, the aptamer binding inhibition in experiment [9] is 4% (inactive). The response in experiment [10] was -9.01% (inactive); in experiment [12] it was -0.64% (inactive). For the same compound, the binding (% of control) in experiment [13] was 100% (inactive). Moreover, the efflux inhibition (fraction of control) in experiment [14] is -0.06 (inactive). Moreover, in [16], the differentiation response was 8.02% (inactive).
As for `O=C(N1CCCCC1)C1(c2ccccc2)CCOCC1`, the percent of DMSO control GFP in experiment [1] was 99.3% (inactive). The GFP response vs DMSO in experiment [2] was 103% (inactive); in experiment [4] it was 129% (inactive). For the same compound, the percent response of DMSO control in experiment [3] is 92% (inactive). The GFP response, % of DMSO in experiment [5] was 103% (inactive). Besides, the double positive events in [6] stood at 57.5%. Also, the vesicle binding response in [6] is 213% (inactive). In addition, the figures for the inhibition in experiment [7], in experiment [11] and in experiment [15] were -3.16% (inactive), 7.05% (inactive) and 5% (inactive), respectively. Besides, the superoxide response (% of plate) in experiment [8] was 92.5% (inactive). For the same compound, in experiment [9], the aptamer binding inhibition is 1% (inactive). For the same compound, the response is -7.86% (inactive) in experiment [10] and 0.45% (inactive) in [12]. Moreover, the binding (% of control) in experiment [13] was 104% (inactive). Further, in [14], the efflux inhibition (fraction of control) is -0.17 (inactive). For the same compound, in experiment [16], the differentiation response was -24.8% (inactive).
As to `COc1ccc(/C=C/C(=O)NC(=S)NN2CCCCC2c2cccnc2)cc1` (centres undefined), the percent of DMSO control GFP in experiment [1] is 106% (inactive). In addition, the GFP response vs DMSO in [2] was 99.7% (inactive); in [4], 107% (inactive). The percent response of DMSO control in experiment [3] was 102% (inactive). In addition, the GFP response, % of DMSO in [5] was 109% (inactive). Besides, in experiment [6], the double positive events is 66.3%. For the same compound, the vesicle binding response in experiment [6] was 199% (inactive). In addition, the results for the inhibition in experiment [7], in experiment [11] and in [15] were -2.43% (inactive), 12.7% (inactive) and 2% (inactive), respectively. Moreover, the superoxide response (% of plate) in experiment [8] was 95.5% (inactive). In addition, in experiment [9], the aptamer binding inhibition was -3% (inactive). Also, the response in experiment [10] was -5.93% (inactive); in [12], 0.36% (inactive). Also, the binding (% of control) in experiment [13] was 104% (inactive). For the same compound, the efflux inhibition (fraction of control) in experiment [14] is 0.33 (inactive). For the same compound, the differentiation response in experiment [16] is -4.57% (inactive).
Take `Nc1nc2c(nc(SCc3ccccc3Br)n2C2OC(CO)C(O)C2O)c(=O)[nH]1` (centres undefined): the percent of DMSO control GFP in experiment [1] was 102% (inactive). Also, the GFP response vs DMSO was 97.4% (inactive) in experiment [2] and 108% (inactive) in experiment [4]. Moreover, the percent response of DMSO control in [3] is 101% (inactive). Also, in [5], the GFP response, % of DMSO was 101% (inactive). The same compound returned a double positive events in experiment [6] of 62.7%. The vesicle binding response in experiment [6] is 50.1% (inactive). In addition, the inhibition was -1.79% (inactive) in experiment [7], 26.3% (inactive) in experiment [11] and 1% (inactive) in [15]. Moreover, the superoxide response (% of plate) in experiment [8] is 94.9% (inactive). The aptamer binding inhibition in experiment [9] was 0% (inactive). In addition, the response is 17.9% (inactive) in experiment [10] and -4.55% (inactive) in [12]. Besides, the binding (% of control) in experiment [13] was 90.9% (inactive). The efflux inhibition (fraction of control) in experiment [14] was 0.12 (inactive). The differentiation response in experiment [16] was -23.2% (inactive).
With `CC(=O)NC(Cc1ccccc1)C(=O)OCC(=O)c1ccccc1` (centres undefined), the percent of DMSO control GFP in experiment [1] is 96% (inactive). The GFP response vs DMSO in experiment [2] is 102% (inactive); in experiment [4] it was 106% (inactive). In addition, the percent response of DMSO control in experiment [3] was 88.6% (inactive). The GFP response, % of DMSO in experiment [5] is 100% (inactive). The compound also yielded a double positive events in experiment [6] of 65.2%. Further, the vesicle binding response in experiment [6] is 144% (inactive). The inhibition in experiment [7] was 9.1% (inactive); in [11] it was 9.32% (inactive); in [15], 6% (inactive). For the same compound, the superoxide response (% of plate) in [8] was 111% (inactive). The aptamer binding inhibition in [9] was 3% (inactive). The response in [10] was -9.61% (inactive); in [12] it was 3.98% (inactive). Further, in [13], the binding (% of control) is 105% (inactive). Moreover, the efflux inhibition (fraction of control) in experiment [14] was 0 (inactive). For the same compound, in [16], the differentiation response was -21.7% (inactive).
Regarding `Cc1ccc(Cl)c(Nc2ccccc2C(=O)O)c1Cl`, the percent of DMSO control GFP in [1] is 98.9% (inactive). Also, the values for the GFP response vs DMSO in experiment [2] and in [4] were 103% (inactive) and 114% (inactive), respectively. Besides, the percent response of DMSO control in experiment [3] is 94.4% (inactive). The GFP response, % of DMSO in experiment [5] is 98% (inactive). Moreover, the double positive events in [6] worked out at 60.7%. In addition, in [6], the vesicle binding response was 123% (inactive). Further, the inhibition in experiment [7] is 2.29% (inactive); in experiment [11], 1.34% (inactive); in experiment [15], 2% (inactive). Moreover, the superoxide response (% of plate) in experiment [8] was 95.2% (inactive). Further, the aptamer binding inhibition in [9] is 2% (inactive). In addition, the response is -14.2% (inactive) in experiment [10] and 11.1% (inactive) in experiment [12]. For the same compound, in experiment [13], the binding (% of control) was 103% (inactive). Also, the efflux inhibition (fraction of control) in [14] was -0.13 (inactive). Besides, in experiment [16], the differentiation response is -4.99% (inactive).

The values are drawn from PubChem BioAssay.
